According to the supplement of paper PMC8728848:
The sample as a whole holds a higher share of the strongest signals than the screen did.

Assays:
Experiment in all cases: glycan array binding signal (z-score within array); higher = stronger binding
Conditions in all cases: glycan notation: IUPAC condensed, linker removed
Gal3S6S(b1-4)GlcNAc6S = target: Gal3S6S(b1-4)GlcNAc6S
Outline: (§1)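 Negative Z-scores can be read as non-binding. The Z-score is calculated within each array and then averaged across arrays of one protein sequence at different concentrations or buffers and across linkers. Arrays, 3228 in all, were curated from the Consortium for Functional Glycomics database and kept only where the protein sequence was available.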

Gal6S(b1-4)Glc = target: Gal6S(b1-4)Glc
Outline: as §1

Gal6S(b1-4)GlcNAc6S = target: Gal6S(b1-4)GlcNAc6S
Outline: as §1

Glc(b1-6)Glc = target: Glc(b1-6)Glc
Outline: as §1

[1] = target: GlcNAc(b1-2)[GlcNAc(b1-6)]Man(a1-6)[GlcNAc(b1-4)][GlcNAc(b1-2)Man(a1-3)]Man(b1-4)GlcNAc(b1-4)GlcNAc
Outline: as §1

[2] = target: GlcNAc(b1-3)Gal(b1-4)GlcNAc(b1-2)Man(a1-3)[GlcNAc(b1-3)Gal(b1-4)GlcNAc(b1-2)Man(a1-6)]Man(b1-4)GlcNAc(b1-4)GlcNAc
Outline: as §1

[3] = target: GlcNAc(b1-3)Gal(b1-4)GlcNAc(b1-2)Man(a1-3)[GlcNAc(b1-3)Gal(b1-4)GlcNAc(b1-2)Man(a1-6)]Man(b1-4)GlcNAc(b1-4)[Fuc(a1-6)]GlcNAc
Outline: as §1

[4] = target: GlcNAc(b1-3)Gal(b1-4)GlcNAc(b1-3)Gal(b1-4)GlcNAc(b1-3)Gal(b1-4)GlcNAc(b1-2)Man(a1-3)[GlcNAc(b1-3)Gal(b1-4)GlcNAc(b1-3)Gal(b1-4)GlcNAc(b1-3)Gal(b1-4)GlcNAc(b1-2)Man(a1-6)]Man(b1-4)GlcNAc(b1-4)[Fuc(a1-6)]GlcNAc
Outline: as §1

[5] = target: GlcNAc(b1-3)Gal(b1-4)GlcNAc(b1-3)Gal(b1-4)GlcNAc(b1-3)Gal(b1-4)GlcNAc(b1-2)[GlcNAc(b1-3)Gal(b1-4)GlcNAc(b1-3)Gal(b1-4)GlcNAc(b1-3)Gal(b1-4)GlcNAc(b1-6)]Man(a1-6)[GlcNAc(b1-3)Gal(b1-4)GlcNAc(b1-3)Gal(b1-4)GlcNAc(b1-3)Gal(b1-4)GlcNAc(b1-2)Man(a1-3)]Man(b1-4)GlcNAc(b1-4)[Fuc(a1-6)]GlcNAc
Outline: as §1

GlcNAc(b1-4)GlcNAc = target: GlcNAc(b1-4)GlcNAc
Outline: as §1

[6] = target: GlcNAc(b1-4)GlcNAc(b1-4)GlcNAc(b1-4)GlcNAc(b1-4)GlcNAc
Outline: as §1

[7] = target: GlcNAc(b1-4)GlcNAc(b1-4)GlcNAc(b1-4)GlcNAc(b1-4)GlcNAc(b1-4)GlcNAc
Outline: as §1

[8] = target: Kdn(a2-3)Gal(b1-4)[Fuc(a1-3)]GlcNAc
Outline: as §1

[9] = target: Man(a1-2)Man(a1-3)[Man(a1-2)Man(a1-6)]Man(a1-6)[Man(a1-2)Man(a1-2)Man(a1-3)]Man(b1-4)GlcNAc(b1-4)GlcNAc
Outline: as §1

[10] = target: Man(a1-2)Man(a1-6)[Man(a1-3)]Man(a1-6)[Man(a1-2)Man(a1-2)Man(a1-3)]Man(b1-4)GlcNAc(b1-4)GlcNAc
Outline: as §1

[11] = target: Neu5Ac(a2-3)Gal(b1-3)GalNAc
Outline: as §1

[12] = target: Neu5Ac(a2-3)Gal(b1-3)GlcNAc(b1-2)Man(a1-3)[Neu5Ac(a2-3)Gal(b1-3)GlcNAc(b1-2)Man(a1-6)]Man(b1-4)GlcNAc(b1-4)GlcNAc
Outline: as §1

[13] = target: Neu5Ac(a2-3)Gal(b1-4)GlcNAc(b1-2)Man
Outline: as §1

[14] = target: Neu5Ac(a2-3)Gal(b1-4)GlcNAc(b1-2)Man(a1-3)[Neu5Ac(a2-3)Gal(b1-4)GlcNAc(b1-2)Man(a1-6)]Man(b1-4)GlcNAc(b1-4)[Fuc(a1-6)]GlcNAc
Outline: as §1

[15] = target: Neu5Ac(a2-3)Gal(b1-4)GlcNAc(b1-3)Gal(b1-4)GlcNAc(b1-2)Man(a1-3)[Neu5Ac(a2-3)Gal(b1-4)GlcNAc(b1-3)Gal(b1-4)GlcNAc(b1-2)Man(a1-6)]Man(b1-4)GlcNAc(b1-4)GlcNAc
Outline: as §1

[16] = target: Neu5Ac(a2-3)Gal(b1-4)GlcNAc(b1-6)[Gal(b1-3)]GalNAc
Outline: as §1

[17] = target: Neu5Ac(a2-3)Gal(b1-4)[Fuc(a1-3)]GlcNAc
Outline: as §1

[18] = target: Neu5Ac(a2-3)Gal6S(b1-4)[Fuc(a1-3)]GlcNAc
Outline: as §1

[19] = target: Neu5Ac(a2-6)Gal(b1-4)GlcNAc(b1-2)Man(a1-3)[Gal(b1-4)GlcNAc(b1-2)Man(a1-6)]Man(b1-4)GlcNAc(b1-4)GlcNAc
Outline: as §1

[20] = target: Neu5Ac(a2-6)Gal(b1-4)GlcNAc(b1-2)Man(a1-3)[Neu5Ac(a2-3)Gal(b1-4)GlcNAc(b1-2)Man(a1-6)]Man(b1-4)GlcNAc(b1-4)GlcNAc
Outline: as §1

[21] = target: Neu5Ac(a2-6)Gal(b1-4)GlcNAc(b1-2)Man(a1-6)[Man(a1-3)]Man(b1-4)GlcNAc(b1-4)GlcNAc
Outline: as §1

[22] = target: Neu5Ac(a2-6)Gal(b1-4)GlcNAc(b1-3)Gal(b1-4)GlcNAc(b1-3)GalNAc
Outline: as §1

[23] = target: Neu5Ac(a2-8)Neu5Ac(a2-3)[Gal(b1-3)GalNAc(b1-4)]Gal(b1-4)Glc
Outline: as §1

B1: HBHA-Rv (Mycobacterium tuberculosum), P0A5P6 (protein)
chain: MAENSNIDDIKAPLLAALGAADLALATVNELITNLRERAEETRTDTRSRVEESRARLTKLQEDLPEQLTELREKFTAEELRKAAEGYLEAATSRYNELVERGEAALERLRSQQSFEEVSARAEGYVDQAVELTQEALGTVASQTRAVGERAAKLVGIELPKKAAPAKKAAPAKKAAPAKKAAAKKAPAKKAAAKKVTQK
- glycan array binding signal (z-score) (Gal3S6S(b1-4)GlcNAc6S): 1.29
- glycan array binding signal (z-score) (Gal6S(b1-4)Glc): 1.36
- glycan array binding signal (z-score) (Gal6S(b1-4)GlcNAc6S): 0.203
- glycan array binding signal (z-score) (Glc(b1-6)Glc): 0.495
- glycan array binding signal (z-score) [1]: -0.415
- glycan array binding signal (z-score) [2]: -0.423
- glycan array binding signal (z-score) [3]: -0.332
- glycan array binding signal (z-score) [4]: -0.455
- glycan array binding signal (z-score) [5]: -0.347
- glycan array binding signal (z-score) (GlcNAc(b1-4)GlcNAc): -0.292
- glycan array binding signal (z-score) [6]: 4.22
- glycan array binding signal (z-score) [7]: 3.44
- glycan array binding signal (z-score) [8]: -0.371
- glycan array binding signal (z-score) [9]: -0.264
- glycan array binding signal (z-score) [10]: 1.09
- glycan array binding signal (z-score) [11]: 1.62
- glycan array binding signal (z-score) [12]: -0.163
- glycan array binding signal (z-score) [13]: -0.023
- glycan array binding signal (z-score) [14]: -0.174
- glycan array binding signal (z-score) [15]: -0.297
- glycan array binding signal (z-score) [16]: -0.331
- glycan array binding signal (z-score) [17]: -0.199
- glycan array binding signal (z-score) [18]: 0.273
- glycan array binding signal (z-score) [19]: -0.354
- glycan array binding signal (z-score) [20]: -0.42
- glycan array binding signal (z-score) [21]: -0.302
- glycan array binding signal (z-score) [22]: -0.379
- glycan array binding signal (z-score) [23]: 1.55
